Tau ThT inhib = tau fibrillization inhibition (ThT binding) | P10636 | recombinant tau K18 P301L, heparin-induced fibrillization, ThT fluorescence | Potency, µM (titrated, usually from 57.4 µM), most hits filed as inhibitors | hit rate 2.1% among 270,000; also: nearly all actives have a fitted effect of over 55% in size
Target sequence (P10636 561-689 P618L limits assumed): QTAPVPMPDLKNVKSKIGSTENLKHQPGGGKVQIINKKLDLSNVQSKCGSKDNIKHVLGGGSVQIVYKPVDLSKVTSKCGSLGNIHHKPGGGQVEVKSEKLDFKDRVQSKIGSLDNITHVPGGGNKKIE
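Recombinant human tau K18 fragment […] carrying P301L, 15 uM unlabeled plus 0.24 uM Alexa 594-labeled, was fibrillized with 20 uM heparin in 100 mM sodium acetate pH 7 for 6 hr at 37 C; 30 uM ThT fluorescence read after 1 hr.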
Tau fibril FP = tau fibrillization inhibition (FP) | P10636 | K18 P301L tau heparin fibrillization, Alexa594 FP, 6 h | Potency, µM (top dose mostly 57.7 µM), usual class: inhibitors | hit rate 0.39% among 280,000 | AID 1468; also: nearly all actives have a fitted effect of over 55% in size
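Human K18 P301L fragment (15 uM unlabeled plus 0.24 uM Alexa 594-labeled) in 100 mM sodium acetate pH 7 with compound, aggregation induced by 20 uM heparin for 6 hr at 37 C. ThT (30 uM) added for 1 hr, then Alexa 594 FP read.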
JMJD2E inh = blocks human JMJD2E demethylase activity. Potency, µM (titrated, usually from 57.1 µM), hits mostly inhibitors. JMJD2E catalytic domain, FDH-coupled NADH fluorescence (FDH is formaldehyde dehydrogenase). hit rate 1.6% among 230,000. B2RXH2; active = well fitted inhibition curve with a large enough effect, not every such curve was filed as active; inconclusive = small, poorly fitted or top-dose-only effect, or another doubt; inactive = no such curve, though single readings can be large or run the other way; also: nearly all actives have a fitted effect of over 50% in size
Target sequence (B2RXH2 1-337 limits assumed): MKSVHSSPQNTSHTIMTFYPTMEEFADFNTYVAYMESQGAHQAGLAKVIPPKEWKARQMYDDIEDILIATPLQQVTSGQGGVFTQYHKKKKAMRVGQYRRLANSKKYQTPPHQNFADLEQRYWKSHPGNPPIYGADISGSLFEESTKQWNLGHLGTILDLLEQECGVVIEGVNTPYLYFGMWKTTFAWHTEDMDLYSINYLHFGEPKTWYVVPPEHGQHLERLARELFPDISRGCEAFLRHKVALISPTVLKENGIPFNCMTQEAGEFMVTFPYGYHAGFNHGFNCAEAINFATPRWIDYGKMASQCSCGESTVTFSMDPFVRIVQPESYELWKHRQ
Tau fluor counter = counter-screen for tau fibril formation inhibitors; tau K18 P301L (four-repeat tau fragment) Alexa594 fluorescence, heparin fibrillization; Potency, µM (doses to about 57.7 µM); hit rate 0.93% among 280,000; AID 1463; also: nearly all actives have a fitted effect of over 55% in size
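Human K18 P301L tau (15 uM unlabeled plus 0.24 uM Alexa 594-labeled, final) in 100 mM sodium acetate pH 7 was mixed with compound and 20 uM heparin and incubated 6 hr at 37 C.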
Coupling enz = inhibits coupling enzyme system, counter-screen for aldolase hits | coupling enzyme system counterscreen, AmpLite Red fluorescence | activity change, negative = inhibition, % at 58.2 µM, hits read low | hit rate 0.67% among 290,000 | AID 2472; in the data active = activity change below about -30%
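Fluorescence at 525 nm excitation and 598 nm emission measured inhibition of the coupled detection system without aldolase. Compounds (at 57.5 uM final) were preincubated 10 min at room temperature with coupling enzyme reagent before a 20 min substrate/AmpLite Red step.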
Sfp PPTase inh = inhibitors of Bacillus subtilis Sfp phosphopantetheinyl transferase. Q9F4F7. Potency, µM, most hits filed as inhibitors. AID 1490. hit rate 3.5% among 310,000. Biochemical Sfp PPTase activity, qHTS;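 also: the enzyme is Sfp with the accession as filed and its product quenches rhodamine fluorescence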
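Sfp 15 nM + cpd, 15 min RT; start w/ rhodamine-CoA 5 uM, BHQ-2-YbbR 12.5 uM (final); 50 mM Hepes pH 7.6, 10 mM MgCl2, 0.01% NP-40, 0.01% BSA; read 525/598 nm at 0 and 30 min.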
A number is an active result; [ ] = another dose, or the depositor's remark. A selection: hits, their analogues and other compounds. The true share with any hit is near 5.3%. Unless noted, calls follow the shape of the dose curve; as a rule, active = well fitted curve in the direction sought with a large enough effect; inconclusive = small, poorly fitted or top-dose-only effect, or another doubt; inactive = no such curve, though single readings can be large; an effect the other way counts as inactive or inconclusive.

What do the screens show for `CCOC(=O)C1=C(CC)OC(N)=C(C#N)C1c1cc(OC)ccc1OC` (centres undefined)?
Tau ThT inhib: inactive; Tau fibril FP: inactive; JMJD2E inh: inactive; Tau fluor counter: inactive; Coupling enz: inactive; Sfp PPTase inh: inactive

Results for COc1ccccc1-c1cn[nH]c1-c1ccc(OCc2ccccc2)cc1O ?
Tau ThT inhib: inactive; Tau fibril FP: inconclusive; JMJD2E inh: inconclusive; Tau fluor counter: 11.2µM[quencher]; Coupling enz: inactive; Sfp PPTase inh: inactive

How did Nc1[nH]n2c(=O)c3c(nc2c1N=Nc1ccccc1)CCCC3 do in these assays?
Tau ThT inhib: 4.47µM; Tau fibril FP: inactive; JMJD2E inh: inactive; Tau fluor counter: inconclusive; Coupling enz: inactive; Sfp PPTase inh: inactive

Results for CCOC(=O)c1c(NC(=O)CN(C)C)sc(C(=O)N(CC)CC)c1C ?
Tau ThT inhib: inactive; Tau fibril FP: inactive; JMJD2E inh: inactive; Tau fluor counter: inactive; Coupling enz: inactive; Sfp PPTase inh: inactive

How did O=C(NC1CCCCC1)Oc1cc2oc(=O)sc2cc1Br do in these assays?
JMJD2E inh: inactive; Coupling enz: inactive; Sfp PPTase inh: 16µM

What do the screens show for `CSc1nc(N2CCCC2)c2c(c1C#N)CC(C)(C)OC2`?
Tau ThT inhib: inactive; Tau fibril FP: inactive; JMJD2E inh: inactive; Tau fluor counter: inactive; Coupling enz: inactive; Sfp PPTase inh: inactive

How did COc1cc(CCN2C(=O)N[C@@H](c3ccccc3)C(C(C)=O)=C2C)cc(OC)c1OC do in these assays?
Tau ThT inhib: inactive; Tau fibril FP: inactive; JMJD2E inh: inactive; Tau fluor counter: inactive; Coupling enz: inactive; Sfp PPTase inh: inactive

How did COc1ccc(-c2ccc3c(N)c(C(=O)Nc4ccc(C)cc4C)sc3n2)cc1OC do in these assays?
Tau ThT inhib: inconclusive; Tau fibril FP: inactive; Tau fluor counter: 8.91µM[quencher]

How did Cc1[nH]c2ccccc2c1/C=N/NC(=O)c1cccc(Br)c1 do in these assays?
Coupling enz: inactive; Sfp PPTase inh: inactive

How did Cc1[nH]c2ccccc2c(=O)c1C(=O)/C=C/c1ccccc1 do in these assays?
Tau fibril FP: inactive; JMJD2E inh: inactive; Tau fluor counter: inactive; Coupling enz: inactive; Sfp PPTase inh: inactive

What do the screens show for `COc1ccc(C(=O)CSc2n[nH]c(C)n2)cc1[N+](=O)[O-]`?
Tau ThT inhib: inactive; Tau fibril FP: inactive; JMJD2E inh: inactive; Tau fluor counter: inactive; Coupling enz: inactive; Sfp PPTase inh: 79.4µM

What do the screens show for `COc1cccc(C(=O)NC(=S)Nc2ccccc2N2CCCC2)c1`?
Tau ThT inhib: inconclusive; Tau fibril FP: inactive; JMJD2E inh: inactive; Tau fluor counter: inconclusive; Coupling enz: inactive; Sfp PPTase inh: 25.1µM

What do the screens show for `Cc1ccc(N=Nc2[nH]c3ccccc3c2O)cc1`?
Tau ThT inhib: inactive; Tau fibril FP: inactive; JMJD2E inh: inactive; Tau fluor counter: inactive; Coupling enz: inactive; Sfp PPTase inh: inactive

How did Cc1cc(NC(=S)NC(=O)c2ccco2)c2ccccc2n1 do in these assays?
Tau ThT inhib: inconclusive; Tau fibril FP: inactive; JMJD2E inh: inactive; Tau fluor counter: inactive; Coupling enz: inactive; Sfp PPTase inh: 28µM

How did O=C(Nc1ccc(NC(=O)c2cccc([N+](=O)[O-])c2)cc1)c1cccc([N+](=O)[O-])c1 do in these assays?
Coupling enz: inactive; Sfp PPTase inh: inactive

Results for Oc1ccc(C2=NN(c3ccccc3)C(c3ccc(F)cc3)C2)cc1 (centres undefined) ?
Coupling enz: inactive; Sfp PPTase inh: inactive

What do the screens show for `COc1ccc2c(c1)-c1c(sn(-c3ccccc3)c1=S)C(C)(C)N2`?
Tau ThT inhib: inconclusive; Tau fibril FP: inconclusive; JMJD2E inh: inactive; Tau fluor counter: 14µM[quencher]; Coupling enz: inactive; Sfp PPTase inh: inactive

What do the screens show for `Cc1cc2cc(CCNC(=O)c3ccc(Br)o3)c(=O)[nH]c2cc1C`?
Tau ThT inhib: inconclusive; Tau fibril FP: inactive; JMJD2E inh: inconclusive; Tau fluor counter: inactive; Coupling enz: inactive; Sfp PPTase inh: 28µM

How did Cc1occc1-c1nnc(SCC(=O)c2c[nH]c3ccccc23)n1C do in these assays?
Tau ThT inhib: inconclusive; Tau fibril FP: inconclusive; JMJD2E inh: inactive; Tau fluor counter: inactive; Coupling enz: inactive; Sfp PPTase inh: 50µM

What do the screens show for `C#CC(C)(C)NS(=O)(=O)c1cc(-c2nnc(Nc3ccc(C)cc3)c3ccccc23)ccc1C`?
Tau ThT inhib: inactive; Tau fibril FP: inactive; Tau fluor counter: inconclusive

How did CC(C)NC(=O)CN1CCN(c2ncccn2)CC1 do in these assays?
Tau ThT inhib: inactive; Tau fibril FP: inactive; JMJD2E inh: inconclusive; Tau fluor counter: inactive; Coupling enz: inactive; Sfp PPTase inh: 79µM

Results for CCc1c(C)c2cc3c(c(C)c2oc1=O)OCN(CCc1ccccc1F)C3 ?
Tau ThT inhib: inconclusive; Tau fibril FP: inactive; Tau fluor counter: inconclusive

Results for O=C(Oc1coc(CSc2ncccn2)cc1=O)c1ccc(Br)o1 ?
Tau ThT inhib: inconclusive; Tau fibril FP: inactive; JMJD2E inh: inactive; Tau fluor counter: inactive; Coupling enz: inactive; Sfp PPTase inh: inactive

Results for CCOC(=O)N1CCC(Nc2cccc(SC)c2)CC1 ?
Tau ThT inhib: inactive; Tau fibril FP: inactive; JMJD2E inh: inconclusive; Tau fluor counter: inactive; Coupling enz: -44.4; Sfp PPTase inh: 56.2µM

Results for Cc1ccc(C(=O)c2sc(Nc3ccc(F)cc3)nc2N)c(C)c1 ?
Tau ThT inhib: inactive; Tau fibril FP: inactive; Tau fluor counter: 15.8µM[quencher]

What do the screens show for `Cc1ccc2nc3sc(C(=O)Nc4ccc(N5CCOCC5)cc4)c(N)c3cc2c1`?
Tau ThT inhib: 2µM; Tau fibril FP: inactive; JMJD2E inh: inactive; Tau fluor counter: inconclusive; Coupling enz: inactive; Sfp PPTase inh: inactive

How did COC(=O)CCC(=O)OC1(C)C(=O)C2=CN(Cc3ccc(OC)cc3)C(c3ccc(OC)cc3)=CC2=C(Br)C1=O (centres undefined) do in these assays?
Tau ThT inhib: inactive[11.5 µM]; Tau fibril FP: inactive[11.6 µM]; JMJD2E inh: inactive[11.4 µM]; Tau fluor counter: inactive[11.6 µM]; Coupling enz: inactive; Sfp PPTase inh: inactive

Results for CCSC[C@H](NC(=O)[C@H](C)NC(=O)[C@@H](N)Cc1ccc(O)cc1)C(=O)N[C@@H](CC(=O)O)C(=O)N[C@H](C(=O)N[C@@H](C)C(=O)N[C@H](C(=O)N[C@@H](CSCC)C(=O)N[C@H](C(=O)N[C@H](C(=O)N[C@@H](Cc1cnc[nH]1)C(=O)N[C@@H](CCCNC(=N)N)C(=O)N[C@@H](CC(C)C)C(=O)N[C@@H](C)C(=O)NCC(=O)N[C@@H](CC(C)C)C(=O)N[C@@H](CC(C)C)C(=O)N[C@@H](CO)C(=O)N[C@@H](CCCNC(=N)N)C(=O)N[C@@H](CO)C(=O)NCC(=O)NCC(=O)N[C@H](C(=O)N[C@H](C(=O)N[C@@H](CCCCN)C(=O)N[C@@H](CC(N)=O)C(=O)N[C@@H](CC(N)=O)C(=O)N[C@@H](Cc1ccccc1)C(=O)N[C@H](C(=O)N1CCC[C@H]1C(=O)N[C@H](C(=O)N[C@@H](CC(N)=O)C(=O)N[C@H](C(=O)NCC(=O)N[C@@H](CO)C(=O)N[C@@H](CCCCN)C(=O)N[C@@H](C)C(=O)N[C@@H](Cc1ccccc1)C(N)=O)C(C)C)[C@@H](C)O)C(C)C)C(C)C)C(C)C)[C@@H](C)O)C(C)C)[C@@H](C)O)[C@@H](C)O ?
Coupling enz: inactive; Sfp PPTase inh: inactive

How did O=c1[nH]c(N/N=C/c2ccccc2)nc2ccccc12 do in these assays?
Tau ThT inhib: inconclusive; Tau fibril FP: inactive; JMJD2E inh: inconclusive; Tau fluor counter: inactive; Coupling enz: inactive; Sfp PPTase inh: inactive

Results for O=C(N/N=C/c1cc(Br)c(O)c(Br)c1O)c1ccc2c(c1)OCCO2 ?
Coupling enz: inactive; Sfp PPTase inh: inconclusive

What do the screens show for `CCOC(=O)C1=C(C)N=c2s/c(=C\c3cc(OC)c(OC)c(OC)c3)c(=O)n2C1/C=C/c1ccccc1` (centres undefined)?
Tau ThT inhib: inactive; Tau fibril FP: inactive; JMJD2E inh: inactive; Tau fluor counter: inactive; Coupling enz: inactive; Sfp PPTase inh: inactive

What do the screens show for `COC(=O)NC(CCc1ccccc1)C(C(=O)OC)C(=O)OC` (centres undefined)?
Tau ThT inhib: inactive; Tau fibril FP: inactive; JMJD2E inh: inactive; Tau fluor counter: inactive; Coupling enz: inactive; Sfp PPTase inh: inactive
